According to PubChem BioAssay (NCI):
The panel holds about 83,000 compounds, 20% with a hit somewhere; the sample as a whole holds those more often.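 Step 1: grow cells in 96-well plates. Step 2: add test compound at a single concentration. Step 3: incubate 48 h. Step 4: record percent growth.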 Values without a mark were called inactive. The source made the active and inactive calls. How the source made its calls: active means growth percent below 10; inactive means the rest.

How the values were obtained:
Experiment in all cases: NCI-60 one-dose screen, 48 h (100 = growth as untreated, 0 = no growth, -100 = all killed)
Details in all cases: 10 µM unless noted
EKVX NSCLC = tested on: EKVX NSCLC
SN12C renal = tested on: SN12C renal
UO-31 renal = tested on: UO-31 renal
TK-10 renal = tested on: TK-10 renal
ACHN renal = tested on: ACHN renal
CAKI-1 renal = tested on: CAKI-1 renal
A498 renal = tested on: A498 renal
CCRF-CEM leukemia = tested on: CCRF-CEM leukemia
MOLT-4 leukemia = tested on: MOLT-4 leukemia
SR leukemia = tested on: SR leukemia

Structure (SMILES)	growth (EKVX NSCLC)	growth (SN12C renal)	growth (UO-31 renal)	growth (TK-10 renal)	growth (ACHN renal)	growth (CAKI-1 renal)	growth (A498 renal)	growth (CCRF-CEM leukemia)	growth (MOLT-4 leukemia)	growth (SR leukemia)
COC(=O)/C(CCC=C(C)C)=C1\[C@@H](OC(C)=O)C[C@@]2(C)[C@H]1CC(=O)[C@H]1[C@@]3(C)CC[C@H](NCc4ccccc4)[C@@H](C)[C@@H]3CC[C@@]12C	87.9%	87%	69.9%	111%	99.3%	86.8%	91.9%	76.4%	61.7%	1.93% (active)
Oc1[nH]c2ccccc2c1N=Nc1nnc2n1N=C(c1ccccc1)CS2	87.7%	99.1%	100%	94%	94.8%	79.4%	92.9%	96.6%	88%	77.3%
Cc1c(-c2noc(-c3ccc([N+](=O)[O-])cc3)n2)no[n+]1[O-]	65.2%	98.3%	78.4%	153%	89.2%	83.8%	117%	101%	101%	103%
O=C(c1nc2ccccc2[nH]1)C1C(c2ccc([N+](=O)[O-])cc2)C2CC3CCCCC3N2[C@@]12C(=O)Nc1cc(Cl)ccc12 (stereo not given in full)	16.6%	34.1%	13.1%	36.7%	18.4%	41.5%	-1.18% (active)	24.2%	8.23% (active)	19.6%
COC(=O)C1(C)CCC[C@]2(C)[C@H]3C[C@H]4C(C(C)C)=C[C@]3(CC[C@@H]12)[C@H]1[C@@H]4[C@@H](OCC#CCN2CCOCC2)CC[C@@H]1OCC#CCN1CCOCC1 (stereo not given in full)	67.2%	81.1%	72.9%	98%	92.3%	80%	101%	72%	70%	88.3%
Cn1c(/C=C(\C#N)c2cccc(C(F)(F)F)c2)nc2c(N3CCOCC3)nc(Cl)nc21	-76.2% (active)	-0.107% (active)	-100% (active)	-67% (active)	-100% (active)	-94% (active)	10.8%	4.85% (active)	-14.3% (active)	10.3%
O=C(Nc1ccc(N2CCNCC2)cn1)c1[nH]ncc1Nc1ncnc2sccc12	65.8%	66.9%	76.1%	87.1%	60.2%	54.1%	80.7%	5.54% (active)	2.22% (active)	-5.97% (active)
O=C(O)c1cn(C2CC2)c2cc(N3CCN(C(=O)C[n+]4ccccc4)CC3)c(F)cc2c1=O	94.4%	97.5%	88.1%	99.3%	103%	94.3%	87.6%	97.4%	104%	107%
COc1ccc2sc3c(NCCCN)nc4ccccc4c3c(=O)c2c1	57.5%	81.3%	67.1%	74.8%	48.7%	73%	49.8%	0.782% (active)	-17.3% (active)	2.94% (active)
O=c1c(-c2nc3ccccc3[nH]2)cc2ccccc2n1Cc1cn(Cc2ccccc2Cl)nn1	74.8%	12%	-65.7% (active)	31%	12.2%	77.4%	67%	65.2%	32.5%	11.5%
Cn1c(/C=C(\C#N)c2ccccc2)nc2c(N3CCOCC3)nc(Cl)nc21	-72.4% (active)	-58.6% (active)	-100% (active)	-63.6% (active)	-96.2% (active)	-96.9% (active)	2.31% (active)	2.94% (active)	-12.4% (active)	10.7%
COC(=O)C1=Nc2ccc(F)cc2/C1=C/c1sc(=S)[nH]c1O	36.8%	27.3%	14.7%	56%	25.1%	20%	25.7%	11.9%	13.7%	22.3%
Cn1cc(-c2ccc3ncc(-c4ccc(CC(=O)Nc5cc(C(C)(C)C)no5)cc4)nc3c2)cn1	50%	26.8%	2.84% (active)	50.8%	15.2%	16.6%	17.9%	50.6%	30.7%	16%
CC(C)C[C@H](C(=O)N[C@@H](C)C(N)=O)N1CC=CCN(O)S1(=O)=O	176% [5 µM]	106% [5 µM]	109% [5 µM]	106% [5 µM]	94.7% [5 µM]	115% [5 µM]	125% [5 µM]	105% [5 µM]	102% [5 µM]	95.3% [5 µM]
O=C1CCC(N2C(=O)c3cccc(NCCCCCCOc4ccc(Nc5nccc(Nc6ccccc6)n5)cc4)c3C2=O)C(=O)N1 (stereo not given)	77.3%	79%	77.8%	108%	74.8%	63.8%	74.6%	66.1%	55.2%	68.5%
COc1cccc(C2=NN3C(C2)c2ccccc2OC3c2ccc(/C=C3\SC(=O)NC3=O)cc2)c1 (stereo not given)	85.4%	101%	73.2%	102%	98.7%	96.4%	88.6%	97.1%	96.9%	120%
COC(=O)/C(CCC=C(C)C)=C1\[C@@H](OC(C)=O)C[C@@]2(C)[C@H]1C[C@@H](O)[C@H]1[C@@]3(C)CC[C@H](NC(=O)c4cnccn4)[C@@H](C)[C@@H]3CC[C@@]12C	94.1%	95.7%	85.6%	117%	101%	92%	108%	103%	83.9%	93.5%
CCCCC1CCc2cccc3c(SCC(=O)N(C)c4ccc(Cl)cc4)cc[n+]1c23 (stereo not given)	125%	104%	103%	109%	105%	99.1%	114%	108%	98.7%	101%
CCC1=C[C@]2(C3CC(=O)N(c4ccccc4)C3=O)CC(C(C)(C)C)C[C@@H]2[C@@H]2C(=O)N(c3ccccc3)C(=O)[C@H]12 (stereo not given in full)	74.3%	89.2%	73.1%	99.7%	90.5%	71.4%	88%	86.2%	80.4%	80.4%
O=C(/C=C/c1ccc(Cl)cc1)c1ccc(Nc2nc(NCCO)nc(N3CCOCC3)n2)cc1	94%	88.4%	56%	111%	82.5%	77.6%	92.6%	82.8%	71.3%	19.8%
Nc1nc(-c2cnccn2)nn1-c1nc2ccccc2s1	94.6%	101%	99.6%	117%	108%	96.8%	118%	97.4%	94.7%	98.4%
CCOC(=O)c1c2c(c(C)n1Cc1ccc(OC)cc1)-c1oncc1CC2	94.3%	175%	65.3%	102%	91.3%	70.6%	91.9%	93.3%	85.3%	85.4%
COc1cc(/C=C2\CN(C)C/C(=C\c3cc(CN4CCCCC4)c(O)c(OC)c3)C2=O)cc(CN2CCCCC2)c1O	46%	38.2%	57%	57.6%	39%	55.9%	71.1%	19.9%	16.5%	28.5%
O=c1c2cc(F)ccc2sc2c(Nc3ccncc3)nc3ccccc3c12	35.8%	90%	-83.3% (active)	78.6%	28.5%	82.5%	63.9%	-27.4% (active)	-36.9% (active)	-4.43% (active)
COc1ccc(/C(C#N)=C/c2nc3c(N4CCOCC4)nc(Cl)nc3n2C)cc1OC	20.1%	11.2%	-92.9% (active)	-21.1% (active)	-51.3% (active)	-14.2% (active)	-27.8% (active)	11.8%	2.05% (active)	17.7%
Cc1cc2c(c(C)c1Cl)C(=O)/C(=C/c1cccc([N+](=O)[O-])c1)O2	98.3%	96.9%	96.2%	129%	107%	91.6%	95.6%	102%	90.5%	85.5%
